In the library only some 19% were active in any assay of this set; here they are far more common.
HT1080NT lethal = kills 2HG-producing HT-1080-NT fibrosarcoma cells. HT-1080-NT fibrosarcoma viability, CellTiter-Glo ATP luminescence, 48 h. Potency, µM (titrated, usually from 46.1 µM), most hits filed as cytotoxic. 360,000 compounds, 1.6% hits;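 further: NT is the 2HG producing partner of a matched IDH1 knockdown line; nearly all actives have a fitted effect of over 55% in size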
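Toxicity toward the 2HG-producing NT line was scored as %Activity, normalised to DMSO and no-cell wells, from CellTiter-Glo luminescence after 48 hours' treatment.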
TDP1 cell CPT = growth inhibition of DT40 Tdp1-/-;hTDP1 cells with camptothecin (screen for TDP1 inhibitors); chicken DT40 Tdp1-/-;hTDP1 cells + 20 nM CPT, ATP luminescence, 48 h; Potency, µM (top dose mostly 46.2 µM), usual class: inhibitors; 420,000 compounds, 12% hits; AID 686979; further: nearly all actives have a fitted effect of over 55% in size
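Chicken DT40 Tdp1-/- cells complemented with human TDP1, 400 cells/well, exposed to compounds plus 20 nM camptothecin for at least 48 h at 37 C; viability read as ATP content by CellTiter-Glo luminescence.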
DT40 TDP1 no CPT = qHTS for Inhibitors of human tyrosyl-DNA phosphodiesterase 1 (TDP1): qHTS in cells in absence of CPT; Potency, µM (titrated, usually from 46.2 µM), hits mostly inhibitors; 420,000 compounds, 15% hits; DT40 Tdp1-/- hTDP1 cells, no CPT, ATP luminescence, 48 h; further: nearly all actives have a fitted effect of over 55% in size
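Luminescent ATP content (CellTiter-Glo) served as the growth readout. Knockout chicken DT40 cells expressing human TDP1 were exposed to compounds without camptothecin for a minimum 48 hr at 37 °C.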
KB-3-1 cytotox = kills parental KB-3-1 adenocarcinoma cells; KB-3-1 viability, CellTiter-Glo ATP luminescence, 72 h; Potency, µM (doses to about 46.1 µM), most hits filed as cytotoxic; 400,000 compounds, 1.4% hits; further: nearly all actives have a fitted effect of over 60% in size
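Cytotoxicity in the drug-sensitive parental line KB-3-1 was scored as loss of CellTiter-Glo luminescence following 72 h incubation with compound. Values come from curve fitting of normalized concentration-response data.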
KB-V1 MDR tox = KB-V1 MDR subline cytotoxicity. KB-V1 MDR cells viability, CellTiter-Glo, 72 h. Potency, µM (series often up to 46.1 µM), actives largely listed as cytotoxic. 400,000 compounds, 3.4% hits; further: nearly all actives have a fitted effect of over 60% in size
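Following 72 h at 37 degrees C with compound, KB-V1 cell viability was read by CellTiter-Glo luminescence, medium being phenol-red-free DMEM plus 10% FBS; concentration-response parameters came from normalized, curve-fitted qHTS data.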
HT1080 IDH1KD tx = HT-1080 IDH1 knockdown cell toxicity (counter line). AID 686971. Potency, µM (highest dose often 46.1 µM), hits mostly cytotoxic. 360,000 compounds, 2% hits. HT-1080 IDH1 knockdown viability, ATP luminescence, 48 h
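Assay cells: HT-1080 with IDH1 knockdown, 750 per well, RPMI/5% FBS. Exposure: 48 h at 37 °C following 2 h pre-incubation. Read: CellTiter-Glo luminescence; fitted concentration-response, curve class assigned.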
Numbers stand for hits; – = inactive; ? = inconclusive; · = no result shown; [ ] = another dose, or the depositor's remark. The call rests on the fitted dose curve; in most records, active means well fitted curve in the direction sought with a large enough effect; inconclusive means small, poorly fitted or top-dose-only effect, or another doubt; inactive means no such curve, though single readings can be large; an effect the other way counts as inactive or inconclusive.

SMILES	HT1080NT lethal	TDP1 cell CPT	DT40 TDP1 no CPT	KB-3-1 cytotox	KB-V1 MDR tox	HT1080 IDH1KD tx
O=C(NCC(c1cccs1)N1CCOCC1)c1cn(-c2ccccc2)nc1-c1ccccc1 (stereo not drawn)	–	?	18µM	–	23µM	–
Cc1onc(-c2c(F)cccc2Cl)c1C(=O)Nc1ccc(S(=O)(=O)N2CCOCC2)cc1	–	–	?	–	–	–
CCCn1c(CN2CCN(C(=O)OCC)CC2)nc2cc(NC(C)=O)ccc21	–	?	16µM	?	–	–
O=C(Cc1ccccc1)NC1CC(=O)N(c2ccccc2)C1 (stereo not drawn)	·	–	–	·	·	·
Cc1ccc(-c2noc(-c3nnn(CC(=O)Nc4cc(Cl)ccc4C)c3N)n2)cc1	·	–	–	·	·	·
COCCNC(=S)N(C)[C@H]1C[C@H]2c3cc(N4CCN(C)CC4)ccc3CCN2C(=O)[C@H]1[C@H](C)O	–	–	–	–	–	–
CSc1ccc(CCNC(=O)c2cc3cc4cc(C)ccc4nc3s2)cc1	·	?	?	–	–	·
CCOC(=O)c1csc(NC(=O)Nc2cccc(Cl)c2)n1	–	?	?	–	–	–
C=CCNc1nc(NCc2ccc(NC(C)=O)cc2)c2sc(-c3ccccc3)cc2n1	18µM	8.2µM	9.2µM	?	?	–
COc1ccc(NC(=O)N2CCC3(CC2)CCN(C(=O)c2csnn2)CC3)cc1	·	–	–	·	·	·
O=C(Nc1cccc(F)c1)C1CCCN(C(=O)c2ccc(Cl)cc2)C1 (stereo not drawn)	–[9.24 µM]	21µM	18µM	?	?	–
O=C(NC1CCCCC1)C(c1ccc2ncccc2c1)N(Cc1cccs1)C(=O)c1cccs1 (stereo not drawn)	?	?	?	–	–	?
Cc1ccccc1CSc1nnc(-c2cccs2)n1Cc1ccco1	–	?	23µM	–	5.8µM	–
Oc1c(C(c2ccccc2Cl)N2CCC(O)CC2)sc2nc(-c3ccco3)nn12 (stereo not drawn)	·	–	?	–	–	·
CC(C)c1ccc2c(c1)C1(NN=C(c3ccccc3)S1)C(=O)N2 (stereo not drawn)	25.9µM	3.66µM	6.51µM	?	–	?
NNC(=O)CNC(c1ccccc1)c1cc(Br)ccc1NC(=O)c1cccc(Cl)c1 (stereo not drawn)	–	?	?	–	–	–
COc1ccccc1CN1CCC2(CCC(CNC(=O)c3ccccc3N(C)C)O2)CC1 (stereo not drawn)	·	–[9.04 µM]	?	·	·	·
COc1cc2c(cc1OC)[C@@H]1Cc3ccc(OC)c(OC)c3CN1CC2	–	–	?	–	–	–
O=C(c1ccc(Cl)cc1)C1CCCN(Cc2cccn2-c2ccccn2)C1 (stereo not drawn)	16µM	9.2µM	?	–	–	23µM
COc1ccccc1-n1cnnc1SC(C)C(=O)Nc1cccc([N+](=O)[O-])c1 (stereo not drawn)	–	?	?	?	?	–
C[C@@H]1CN([C@@H](C)CO)C(=O)CCCn2cc(nn2)CO[C@H]1CN(C)S(=O)(=O)c1cn(C)cn1	–	–	–	–	–	–
Clc1ccc(OCCN2CCOCC2)cc1Cl	–	–	–	–	–	–
CCCc1cc(=O)oc2cc(C)cc(O)c12	–	?	18µM	15µM	13µM	–
CCOC(=O)c1cnc2ccc(OCC)cc2c1N1CCN(c2ccccc2F)CC1	·	16.4µM	11.6µM	–	?	·
COc1cc(Cl)c(C)cc1NC(=O)CSc1nnc(-c2ccccn2)n1Cc1ccco1	–	?	?	–	2.31µM	–
SMILES	HT1080NT lethal	TDP1 cell CPT	DT40 TDP1 no CPT	KB-3-1 cytotox	KB-V1 MDR tox	HT1080 IDH1KD tx
CCOC(=O)c1ccccc1NC1c2ccccc2C(=O)N1C1CCN(C(=O)OCC)CC1 (stereo not drawn)	–	?	16µM	–	–	–
CCOC(=O)c1ccc(CSC(=N)N)o1	?	29.1µM	?	?	–	?
CCCS(=O)(=O)c1c(S(=O)(=O)CCC)c2c3ccccc3ccn2c1C(=O)OC	–	?	26µM	–	?	–
O=C(CN(c1cccc(Br)c1)S(=O)(=O)c1ccccc1)N/N=C/c1cc([N+](=O)[O-])ccc1O	7.31µM	?	?	?	–	14.6µM
CCN(C[C@H]1N[C@@](Cc2ccccc2)(C(=O)OC)[C@H]2C(=O)N(Cc3ccccc3)C(=O)[C@@H]12)C(=O)Nc1ccc(F)cc1	–	?	16µM	?	–	–
COc1ccc(CCNC(=O)C2(c3cccs3)CCOCC2)cc1OC	·	–	–	–	–	·
Cc1ccc(C(=O)NCCc2nnc3ccc(SCC(=O)N4CCCCC4)nn23)cc1	–	–	–	·	·	–
CC(/C=N/NC(=O)c1ccncc1)=C\c1ccccc1	–	–	–	–	–	?
Cc1cccc(OC(=O)CSc2nnc(CNC(=O)c3ccccc3)o2)c1C	·	–	–	–	–	·
C=CCn1c(C)cc(C(=O)COc2ccc(N(C)S(=O)(=O)c3ccc(NC(C)=O)cc3)cc2)c1C	–[9.24 µM]	9.2µM	5.8µM	–	–	?
COc1ccccc1-n1c(=O)c(C#N)c(-c2ccc([N+](=O)[O-])cc2)c2cc(C(=O)c3ccccc3O)cnc21	–	–	–	?	?	–
COc1cccc(-n2c(SCC(=O)Nc3c(C)cc(C)cc3C)nc3c([nH]c4ccccc43)c2=O)c1	·	11.6µM	13µM	–	?	·
CCCCc1ccc(NC(=O)Nc2cnccn2)cc1	?	14.6µM	23.1µM	11.6µM	?	?
O=C(c1cccc(F)c1)N1CCN(C(=O)c2cc(-c3ccc(Cl)cc3Cl)on2)CC1	–	?	18µM	–	?	–
CC(C)C[C@H]1CN([C@@H](CC(C)C)CN2CCC[C@H]2CN2C(=O)C(=O)NC[C@@H]2Cc2ccc(O)cc2)C(=O)C(=O)N1CC1CCCCCC1	–	?	?	?	–	–
O=C(CCn1c(=O)oc2ccc(Cl)cc21)NCCCN1CCOCC1	–	–	–	–	–	–
CC(C)C[C@@H](CN1CCC[C@H]1CN1C(=O)C(=O)NC[C@@H]1Cc1ccccc1)N1C[C@H](Cc2ccc(O)cc2)N(CC2CCCCCC2)C(=O)C1=O	23µM	23µM	23µM	?	–	18µM
O=C(c1ccc(Cl)c(Cl)c1)N(Cc1ccco1)c1ccc(O)cc1	?	?	?	–	?	?
